About 79,000 compounds went through this panel and 15% of them were active in at least one assay; those are over-represented in the sample as a whole. Unmarked numbers belong to inactive results. Calls of active or inactive are those of the source. Cut-off read from the data, not from the text of the source: active = growth inhibition above about 70%; inactive = the rest.

One assay can be described thus: NCI Yeast Anticancer Drug Screen. Data for the sgs1 mgt1 strain (AID 161).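 Note: 0% = growth of cultures given vehicle only.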 The note with it: S. cerevisiae sgs1 mgt1 strain, at 50.0 µM, hits give high values. The essentials: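 Read-out: growth inhibition vs vehicle controls. Cells: mutant yeast strain deficient in DNA damage repair.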
Regarding `N#CCC(=O)O`, the growth inhibition is -4.3%.
Still for that read-out and setting: next, `O=C(/C=C(/CC(=O)c1ccccc1)C(=O)c1ccccc1)c1ccccc1`: -11.2%.
Turning to `CCCCCCCCCCCCP(=O)(O)O`, the growth inhibition is -19.9%.
The same measure, in the same setting: next, `O=C1CCC(=O)N1CCc1cccc2ccccc12`: 30.4%; `O=C(O)/C=C/C(=O)Nc1ccc(Cl)cc1C(=O)c1ccccc1`: 33%.
Same read-out and setting: next, `N[N+]1(CCS(N)(=O)=O)CCOCC1`: -0.9%; `NC(=S)c1ccccn1`: 32.8%; `CC(C)Oc1ccc(CCOC(=O)Nc2cccc3ccccc23)cc1`: 2%.
As to `C[Si](C)(C)O[Si](C)(C)CCl`, the growth inhibition was -3.1%.
Same read-out and setting: the same measure for `CC(C)(C)c1cc(-c2cc(C(C)(C)C)nc(N)n2)nc(N)n1`: -14%; for `NC(CSS(=O)(=O)O)C(=O)O` (stereo not given): -1.55%; for `O=[N+]([O-])c1ccc(CN2CCC(C(=S)Nc3ccccc3)=C2c2ccccc2)cc1`: 8.8%.
Same read-out and setting: next, `CCCCNC(=O)CCC(NS(=O)(=O)c1ccc(C)cc1)C(=O)NCCCC` (stereo not given): -9%; `COc1c(C=O)c2c(c(OC)c1OC)-c1ccc(OC)c(=O)cc1[C@@H](NC(C)=O)CC2`: -0.25%; `CCC(=O)OCC(OC(=O)CC)c1ccccc1` (stereo not given): -16.1%.
On to `CC(=O)NC1CC2c3ccccc3C1([N+](=O)[O-])c1ccccc12` (stereo not given), for which the growth inhibition is 15.6%.
Same read-out and setting: the same measure for `CCNC1CC(C(C)(C)NCC)CC=C1C` (stereo not given): -38.7%; for `COC(=O)C1=C(C(=O)OC)C(=Nc2ccccc2)c2ccccc2C1=O`: 74.2% (active); for `CC(Oc1cc2oc(=O)cc(-c3ccccc3)c2cc1Cl)C(=O)O` (stereo not given): 7.05%.
Still for that read-out and setting: next, `c1cnc2c3ccncc3c3nc(-c4ccncc4)[nH]c3c2c1`: -11.3%.
As to `COCC(C)OC(=O)c1ccccc1` (stereo not given), the growth inhibition was -9.9%.
The same measure, in the same setting: next, `O=C(Nc1ccccc1Cl)c1ccc([N+](=O)[O-])cc1`: 18.6%.
Take `C=CCc1ccc(OC(=O)CC)c(OC)c1`: the growth inhibition was -16.4%.
On to `O=Cc1ccccc1Cl`, for which the growth inhibition is 16.8%.
Regarding `Cc1ccc(S(=O)(=O)Nc2ccccc2)cc1`, the growth inhibition was 21%.
With `CN1CCCC2[C@@H]3CCC4=C(O)C(=O)CC[C@]4(C)C3CC[C@@]21C` (stereo not given in full), the growth inhibition was -4%.
Same read-out and setting: next, `CN(C)CCCNc1ncnc2nc[nH]c12`: -31.8%.
On the same count and under the same terms, the same measure for `N#C/C(N)=C(\C#N)NC=NCc1ccccc1`: 20.2%; for `c1ccc2c(c1)NC(N1CCCCC1)=Nc1ncncc1-2`: 7.75%.
The same measure, in the same setting: next, `O=C1C(Cl)N(c2ccc([N+](=O)[O-])cc2)C1c1c[nH]c2ccccc12` (stereo not given): -0.3%.
For the molecule `OC1CN(c2ccccc2)CC(O)CN(c2ccccc2)C1` (stereo not given), the growth inhibition is 7.3%.
As to `CC(=O)CC(=O)NCCN(C)C`, the growth inhibition is -11.2%.
As for `COc1ccc(NC(=O)Nc2ccc(Br)cc2)cc1`, the growth inhibition was -0.15%.
Take `C[C@@H]1CC[C@]2(C(=O)O)CC[C@]3(C)C(=CC[C@@H]4[C@@]5(C)CC[C@H](O)C(C)(C)[C@@H]5CC[C@]43C)[C@@H]2[C@]1(C)O`: the growth inhibition was 2.75%.
Same read-out and setting: next, `OCC1NCCC(O)C1OC1OC(CO)C(O)C(O)C1O` (stereo not given): -0.65%; `NC(N)=NS(=O)(=O)c1ccc(NC(=O)c2ccc(Cl)c3c(Nc4ccc(S(=O)(=O)N=C(N)N)cc4)c4ccccc4nc23)cc1`: 30.9%; `Cc1cccc(C)c1NC(=O)C(=O)/C(=C(\N)c1ccccc1)c1ccccc1`: -15.2%.
The same measure, in the same setting: next, `CCCC1CN2CCc3cc(OC)c(OC)cc3C2CC1=O` (stereo not given): 41.1%; `CCC[CH2][Sn]([C]#[C][Sn]([CH2]CCC)([CH2]CCC)[CH2]CCC)([CH2]CCC)[CH2]CCC`: 99.5% (active).
On to `O=[N+]([O-])c1cc2c(cc1O)[nH]c1cccc([N+](=O)[O-])c12`, for which the growth inhibition is -42.5%.

A further assay is described as follows: NCI Yeast Anticancer Drug Screen. Data for the cln2 rad14 strain (AID 165).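 Note: 0% = growth equal to vehicle treated cultures.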 Particulars: S. cerevisiae cln2 rad14 strain, at 50.0 µM, hits give high values. The essentials:
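Growth of compound-exposed yeast (cln2 rad14 genotype) measured and expressed as inhibition relative to vehicle.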
As for `N#CCC(=O)O`, the growth inhibition was 2.05%.
With `O=C(/C=C(/CC(=O)c1ccccc1)C(=O)c1ccccc1)c1ccccc1`, the growth inhibition was -22.1%.
For the molecule `CCCCCCCCCCCCP(=O)(O)O`, the growth inhibition was -9.65%.
Consider `O=C1CCC(=O)N1CCc1cccc2ccccc12`, for which the growth inhibition was 5.4%.
The same measure, in the same setting: the same measure for `O=C(O)/C=C/C(=O)Nc1ccc(Cl)cc1C(=O)c1ccccc1`: 0.4%; for `N[N+]1(CCS(N)(=O)=O)CCOCC1`: -31.2%.
Same read-out and setting: the same measure for `NC(=S)c1ccccn1`: -22.5%; for `CC(C)Oc1ccc(CCOC(=O)Nc2cccc3ccccc23)cc1`: 6.65%.
On the same count and under the same terms, the same measure for `C[Si](C)(C)O[Si](C)(C)CCl`: -10.2%; for `CC(C)(C)c1cc(-c2cc(C(C)(C)C)nc(N)n2)nc(N)n1`: -18.7%.
Take `NC(CSS(=O)(=O)O)C(=O)O` (stereo not given): the growth inhibition was -31.9%.
On to `O=[N+]([O-])c1ccc(CN2CCC(C(=S)Nc3ccccc3)=C2c2ccccc2)cc1`, for which the growth inhibition was 9.05%.
The same measure, in the same setting: next, `CCCCNC(=O)CCC(NS(=O)(=O)c1ccc(C)cc1)C(=O)NCCCC` (stereo not given): 1.85%; `COc1c(C=O)c2c(c(OC)c1OC)-c1ccc(OC)c(=O)cc1[C@@H](NC(C)=O)CC2`: 7.15%; `CCC(=O)OCC(OC(=O)CC)c1ccccc1` (stereo not given): 2.05%.
In the case of `CC(=O)NC1CC2c3ccccc3C1([N+](=O)[O-])c1ccccc12` (stereo not given), the growth inhibition is 6.45%.
On the same count and under the same terms, the same measure for `CCNC1CC(C(C)(C)NCC)CC=C1C` (stereo not given): -15.4%; for `COC(=O)C1=C(C(=O)OC)C(=Nc2ccccc2)c2ccccc2C1=O`: 8.2%.
Consider `CC(Oc1cc2oc(=O)cc(-c3ccccc3)c2cc1Cl)C(=O)O` (stereo not given), for which the growth inhibition was 14.7%.
Still for that read-out and setting: next, `c1cnc2c3ccncc3c3nc(-c4ccncc4)[nH]c3c2c1`: -34.8%; `COCC(C)OC(=O)c1ccccc1` (stereo not given): -23.4%; `O=C(Nc1ccccc1Cl)c1ccc([N+](=O)[O-])cc1`: 10.3%.
The same measure, in the same setting: the same measure for `C=CCc1ccc(OC(=O)CC)c(OC)c1`: -8.75%; for `O=Cc1ccccc1Cl`: -15.2%.
Take `Cc1ccc(S(=O)(=O)Nc2ccccc2)cc1`: the growth inhibition is -20.2%.
Still for that read-out and setting: next, `CN1CCCC2[C@@H]3CCC4=C(O)C(=O)CC[C@]4(C)C3CC[C@@]21C` (stereo not given in full): 22.1%; `CN(C)CCCNc1ncnc2nc[nH]c12`: -19.8%; `N#C/C(N)=C(\C#N)NC=NCc1ccccc1`: 2.3%.
As to `c1ccc2c(c1)NC(N1CCCCC1)=Nc1ncncc1-2`, the growth inhibition is -15.1%.
Still for that read-out and setting: the same measure for `O=C1C(Cl)N(c2ccc([N+](=O)[O-])cc2)C1c1c[nH]c2ccccc12` (stereo not given): 8.75%.
`OC1CN(c2ccccc2)CC(O)CN(c2ccccc2)C1` (stereo not given): the growth inhibition is -11.8%.
Still for that read-out and setting: the same measure for `CC(=O)CC(=O)NCCN(C)C`: 5.95%; for `COc1ccc(NC(=O)Nc2ccc(Br)cc2)cc1`: -34%.
As for `C[C@@H]1CC[C@]2(C(=O)O)CC[C@]3(C)C(=CC[C@@H]4[C@@]5(C)CC[C@H](O)C(C)(C)[C@@H]5CC[C@]43C)[C@@H]2[C@]1(C)O`, the growth inhibition was 13.5%.
Turning to `OCC1NCCC(O)C1OC1OC(CO)C(O)C(O)C1O` (stereo not given), the growth inhibition was -2.75%.
The same measure, in the same setting: the same measure for `NC(N)=NS(=O)(=O)c1ccc(NC(=O)c2ccc(Cl)c3c(Nc4ccc(S(=O)(=O)N=C(N)N)cc4)c4ccccc4nc23)cc1`: 34.5%; for `Cc1cccc(C)c1NC(=O)C(=O)/C(=C(\N)c1ccccc1)c1ccccc1`: 29.8%.
Still for that read-out and setting: the same measure for `CCCC1CN2CCc3cc(OC)c(OC)cc3C2CC1=O` (stereo not given): 12.4%; for `CCC[CH2][Sn]([C]#[C][Sn]([CH2]CCC)([CH2]CCC)[CH2]CCC)([CH2]CCC)[CH2]CCC`: 99.2% (active); for `O=[N+]([O-])c1cc2c(cc1O)[nH]c1cccc([N+](=O)[O-])c12`: 21.1%.

(Values after PubChem BioAssay (NCI).)
